Screens from PubChem BioAssay.
ALR inh – inhibitors of human ALR sulfhydryl oxidase, primary screen, biochemical, H2O2 detection, HRP-luminol luminescence, single point; AID 485317, 2010; inhibition, % (concentration not given with the values); FAD-linked sulfhydryl oxidase ALR (Homo sapiens), P55789; actives 3.8% (n = 290,000); purified ALR, DTT oxidation;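 active means mean replicate inhibition above about 79%, with every replicate also reaching it, limit read from the data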
Target sequence (P55789 whole entry, looked up): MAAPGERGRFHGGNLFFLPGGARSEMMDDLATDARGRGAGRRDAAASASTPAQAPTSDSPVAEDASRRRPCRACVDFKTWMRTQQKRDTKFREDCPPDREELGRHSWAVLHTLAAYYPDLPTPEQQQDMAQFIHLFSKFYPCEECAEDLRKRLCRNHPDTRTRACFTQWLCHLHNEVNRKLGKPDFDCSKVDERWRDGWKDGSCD
PREPL inhibitor – PREPL enzyme inhibitors, primary screen, biochemical, fluorescence polarization | recombinant PREPL, fluorescence polarization activity-based probe | inhibition, % at 5.96 µM | actives 0.68% (n = 320,000) | AID 2751, 2010; in the data active means inhibition above about 43%;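 further: 0% = enzyme with DMSO and 100% = wells lacking enzyme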
CHT allo act – CHT positive allosteric modulators, primary screen, cell-based, membrane potential dye, choline EC20. High affinity choline transporter 1 (Homo sapiens), Q9GZV3. CHT-expressing cells; active compounds read high; LV-AA mutant CHT in HEK293 cells. B-score at 10 µM. actives 0.49% (n = 310,000). AID 488977, 2010;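 active means initial fluorescence not abnormally high and integrated response B-score, plate-corrected, over 3 SD above library mean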
AI-2 QS modul – Vibrio harveyi AI-2 quorum sensing modulators, primary screen, JMH597 strain, luminescence/OD600 ratio. activity change, % at 7.5 µM. Vibrio harveyi JMH597 AI-2 luminescence/OD600 ratio, 9 h; active compounds read low; strain lacks LuxN and CqsS sensors; 0 = neutral-control median. actives 0.4% (n = 300,000); in the data active means activity change below about -75%, passing the limit was not always enough;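 further: luminescence divided by OD600 gain over 9 h not by final OD600 alone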
CHT inh – inhibitors of human choline transporter CHT | High affinity choline transporter 1 (Homo sapiens), Q9GZV3 | CHT-expressing cells, membrane potential dye, choline response; active compounds read low | B-score at 10 µM | actives 0.86% (n = 310,000) | AID 488975, 2010;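 active means B-score over 3 SD under the library average, and starting fluorescence ratio not unusually high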;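 further: choline stimulus applied at its EC90 after an EC20 pre-addition; B-score computed on integrated fluorescence ratio after choline addition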
An asterisk follows results filed as active; i = inactive; ? = inconclusive; . = no result given. A selection: hits, their analogues and other compounds. The true share with any hit is near 5%.

SMILES	ALR inh	PREPL inhibitor	CHT allo act	AI-2 QS modul	CHT inh
CSCCC1NC(=O)N(CC(=O)Nc2c(C(C)C)cccc2C(C)C)C1=O (stereo not given)	.	8.1	i	-3.9	i
COc1ccc(-c2oc3cccnc3c2-c2ccc(OC)nc2)cc1	-3.9	9.6	i	9.7	i
COc1cc(C#Cc2c(-c3cncn3C)n(C)c3ccc(-c4cnc(N5CCOCC5)nc4)cc23)cc(OC)c1	-3.3	33.2	.	.	.
CN(CC(=O)NCc1ccco1)CC(=O)Nc1c(Cl)cccc1Cl	12.7	23.7	.	.	.
O=C(N[C@@H](Cc1ccccc1)C(=O)CCl)OCc1ccccc1	97.5*	-7.8	i	.	i
Cc1nnc(N2CCN(Cc3ccccc3)CC2)[nH]c1=O	99.3*	0.1	i	11.0	i
O=C(NCc1cccnc1)c1ccc(NS(=O)(=O)c2cccc([N+](=O)[O-])c2)cc1	-6.7	6.8	.	.	.
CCOC(=O)N1CCN(C(=O)C(NC(=O)c2ccc(C(C)(C)C)cc2)C(C)C)CC1 (stereo not given)	-27.1	-0.6	.	.	.
CC(C)c1ccc(OCC(=O)Nc2cccc(C(=O)Nc3ccccc3C(=O)O)c2)cc1	97.6*	-6.2	i	22.7	i
CC1(C)N=C(N)N=C(N)N1c1cccc(CN)c1	-1.4	15.0	i	29.3	i
CC(=O)N1CCc2cc(S(=O)(=O)CCC(=O)NCCc3ccc(Cl)cc3)ccc21	-1.2	1.3	i	7.6	i
CCOc1ccc(N2CC(C(=O)Nc3ccccc3N3CCCC3)CC2=O)cc1 (stereo not given)	94.3*	10.6	i	17.9	i
CC(C)c1ccc(C2c3[nH]c4ccccc4c3C[C@H]3C(=O)N(c4ccccc4C(=O)N4CCC[C@H]4C(=O)O)C(=O)N23)cc1 (stereo not given in full)	98.1*	-1.1	i	15.1	i
COC(=O)c1c(C)[nH]c(C(=O)N2CCN(c3ccc(OC)cc3)CC2)c1C	95.6*	-1.6	i	-0.6	i
CCOC(=O)N1CCN(C(=O)CSCC(=O)Nc2nc(-c3ccc4c(c3)OCO4)cs2)CC1	99.0*	3.2	i	.	i
NC(=O)c1cccc(CC(=O)c2ccccc2)c1	-11.5	0.3	i	6.2	i
COc1ccc(Sc2nc(-c3ccccn3)ncc2OC)cc1	?	32.3	i	42.4	i
CN(Cc1ccccc1)C(=O)COC(=O)c1cc(=O)[nH]c2ccccc12	-6.5	-28.8	.	.	.
Cc1cc(NS(=O)(=O)c2ccc(NC(=S)NC(=O)c3ccc(Cl)cc3Cl)cc2)no1	67.5	4.4	i	13.4	i
CN(C)c1ccc(N=Cc2ccco2)cc1	94.0*	31.1	i	.	i
O=C(O)CC(SCC(=O)Nc1ccc(S(=O)(=O)N2CCCC2)cc1)C(=O)O (stereo not given)	99.5*	14.2	i	-11.3	i
Cc1ccc(Nc2c(-c3ccccc3O)nc3ncccn23)cc1	98.3*	37.2	i	5.7	i
N#Cc1ccsc1NC(=O)CN1CCN(c2ccccc2O)CC1	99.1*	35.2	i	12.1	i
O=C(CNC(=S)NC(=O)c1ccccc1)c1ccccc1	78.6*	-0.5	i	0.2	i
Cc1cccc(-n2cc(-c3ccccc3)c3c(N4CCOCC4)ncnc32)c1	.	14.9	i	9.2	i
SMILES	ALR inh	PREPL inhibitor	CHT allo act	AI-2 QS modul	CHT inh
COCCn1c(=NC(=O)CSC(C)=O)sc2cc(OC)ccc21	97.7*	-5.4	i	5.4	i
Cc1ccccc1-c1nc(CN2CCC(C(=O)NCCN3CCOCC3)CC2)c(C)o1	-5.3	15.8	i	1.3	i
CC(C)Oc1ccc(N2CC(C(=O)Nc3ccccc3C(=O)NC3CC3)CC2=O)cc1 (stereo not given)	2.1	3.0	i	-0.2	i
COc1ccc(C(=O)CCN2CCc3cc(OC)c(OC)cc3C2)cc1	97.9*	0.6	i	34.6	i
COc1ccc(CC(=O)OCC(=O)Nc2ccc(Cl)cc2C)cc1	-2.7	-2.4	.	.	.
O=C(Nc1ccccc1N1CCOCC1)c1cccc(F)c1	96.3*	22.1	i	25.2	i
COc1ccc(C2c3[nH]c4ccccc4c3C[C@H]3C(=O)N(c4ccccc4C(=O)N4CCC(C(=O)O)CC4)C(=O)N23)cc1 (stereo not given in full)	10.1	13.8	i	6.7	i
COc1ccccc1CC(=O)OCC(=O)N1CCN(c2ccc(F)cc2)CC1	55.7	-4.2	.	.	.
CCn1c(/C=C/c2cc(Br)ccc2O)nc2ccccc2c1=O	74.1	1.6	i	28.0	i
COCCNC(=O)CSCc1nc(-c2ccc(SC)cc2)oc1C	99.8*	8.7	i	24.6	i
Cc1cccc(Nc2c(-c3ccc(O)cc3)nc3ncccn23)c1	22.8	-9.0	i	18.0	i
O=c1oc2ccccc2cc1-c1csc(NN=C2CCCC2)n1	97.9*	13.4	i	-3.1	i
O=C(Nc1ccc(NC(=O)c2cccs2)cc1)c1ccc(Br)o1	0.4	-5.7	i	20.7	i
Cc1csc2nc(CSc3ccc(Cl)cc3)cn12	92.4*	7.4	i	22.7	i
CCOC(=O)c1c(C)[nH]c(N=Nc2ccccc2)c1C	86.7*	-3.2	i	2.4	i
O=C(CSCc1ccc(Cl)cc1)Nc1cccc(C(=O)Nc2ccccc2C(=O)O)c1	97.6*	-8.3	i	12.7	i
O=C1N=c2ccccc2=C1c1[nH]c(=S)[nH]c1O	-5.1	7.9	i	17.4	i
CCc1ccc(NC(=O)CSc2nc(=O)n(CCCN3CCOCC3)c3c2CCCC3)cc1	98.2*	18.7	i	2.8	i
CCCS(=O)(=O)c1nnnn1-c1cccc(OC)c1	97.9*	8.3	i	-63.5	i
CCC(=O)Nc1nnc(C(C)(C)C)s1	98.2*	20.9	i	12.0	i
O=C(Nc1ccccc1Oc1cccnc1)C1CCCN(Cc2ccccc2O)C1 (stereo not given)	18.1	8.2	i	6.4	i
O=C(O)c1c2c(nc3ccccc13)/C(=C/c1cccc([N+](=O)[O-])c1)CCC2	7.4	4.9	i	8.5	i
O=C(NC1CCCC1)C1CCCN(S(=O)(=O)c2cnc[nH]2)C1 (stereo not given)	96.3*	-1.5	i	20.2	i
COc1cccc(-c2nnc(SCC(=O)N3CCCc4ccccc43)o2)c1	87.4*	-11.2	i	30.8	i
Nc1cccc(-c2cnc3ccccc3n2)c1	99.3*	6.8	i	3.0	i
Cc1c(C(C)(C(=O)O)c2c(C)n(C)c3ccccc23)c2ccccc2n1C	-6.9	4.8	i	12.5	i
Clc1ccc(/C=C/c2ncc3ccccn23)cc1	98.7*	20.2	i	6.6	i
